Values joined by “and” are separate entries in the source; they are usually repeats but may differ in a detail not shown here. Equal values may be shown once. Among all 5,500 compounds or so, about 2,000 (36%) were called active. Inconclusive results (about 18%) are left out. Rule as the data show it: active = normalized growth mostly below about 0.91 (no sharp cut-off); inconclusive = no clear call, values can overlap the other calls; inactive = mostly above about 0.92. The list shows a part of the results.
Test: chemical genetic growth profiling, strain panel (AID 1159580);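 also: tested at 20 µM; growth read once vehicle control cultures reached saturation at 30 °C; 1 = growth at the plate median or of vehicle wells; lower values mean less growth of the strain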
Conditions: S. cerevisiae deletion strains, growth OD

Measured: normalized growth

Cc1cccc(C)c1NC1=NCCCS1
inactive: locus YAL013W, strain DEP1, stronger effect = lower value 0.999 | locus YAL021C, strain ccr4, stronger effect = lower value 1.03 | locus YAL026C, strain drs2, stronger effect = lower value 0.986 | locus YAL030W, strain snc1, stronger effect = lower value 1 | locus YAL040C, strain CLN3, stronger effect = lower value 0.978 | locus YBL061C, strain skt5, stronger effect = lower value 1 | locus YBR009C, strain hhf1, stronger effect = lower value 1.02 | locus YBR021W, strain FUR4, stronger effect = lower value 0.99 | locus YBR023C, strain chs3, stronger effect = lower value 1.02 | locus YBR171W, strain sec66, stronger effect = lower value 1.02 | locus YBR229C, strain ROT2, stronger effect = lower value 1 | locus YBR231C, strain swc5, stronger effect = lower value 0.997 | locus YBR279W, strain paf1, stronger effect = lower value 1 | locus YCL011C, strain gbp2, stronger effect = lower value 1.02 | locus YCL016C, strain dcc1, stronger effect = lower value 1 | locus YCL029C, strain bik1, stronger effect = lower value 0.974 | locus YCL061C, strain MRC1 (second series), stronger effect = lower value 1.01 | locus YCL061C, strain MRC1, stronger effect = lower value 1 | locus YCL069W, strain vba3, stronger effect = lower value 1 | locus YCR088W, strain abp1, stronger effect = lower value 1 | locus YDL005C, strain med2, stronger effect = lower value 0.995 | locus YDL035C, strain GPR1, stronger effect = lower value 0.979 | locus YDL040C, strain nat1, stronger effect = lower value 1 | locus YDL074C, strain BRE1, stronger effect = lower value 1.03 | locus YDL101C, strain DUN1, stronger effect = lower value 1 | locus YDL134C, strain PPH21, stronger effect = lower value 0.982 | locus YDL185W, strain tfp1, stronger effect = lower value 0.947 | locus YDL192W, strain arf1, stronger effect = lower value 0.987 | locus YDR001C, strain nth1, stronger effect = lower value 1.01 | locus YDR069C, strain doa4, stronger effect = lower value 1.02 | locus YDR101C, strain arx1, stronger effect = lower value 0.995 | locus YDR137W, strain rgp1, stronger effect = lower value 1 | locus YDR150W, strain NUM1, stronger effect = lower value 0.996 and 1.01 | locus YDR159W, strain sac3, stronger effect = lower value 0.991 | locus YDR162C, strain NBP2, stronger effect = lower value 0.97 | locus YDR195W, strain ref2 0.977 | locus YDR297W, strain sur2, stronger effect = lower value 1.01 | locus YDR318W, strain mcm21, stronger effect = lower value 0.972 | locus YDR334W, strain swr1, stronger effect = lower value 1.01 | locus YDR335W, strain msn5, stronger effect = lower value 1.01 | locus YDR363W, strain ESC2, stronger effect = lower value 1.02 | locus YDR388W, stronger effect = lower value 0.994 | locus YDR392W, strain spt3, stronger effect = lower value 1.01 | locus YDR502C, strain sam2, stronger effect = lower value 0.991 | locus YEL003W, strain gim4, stronger effect = lower value 1.01 | locus YEL037C, strain rad23, stronger effect = lower value 1.01 | locus YEL061C, strain CIN8 (second series), stronger effect = lower value 1.01 | locus YEL061C, strain CIN8, stronger effect = lower value 1 | locus YER002W, strain NOP16, stronger effect = lower value 1.01 | locus YER015W, strain faa2, stronger effect = lower value 1.01 | locus YER016W, strain bim1, stronger effect = lower value 1.01 | locus YER110C, stronger effect = lower value 0.976 | locus YER111C, strain swi4, stronger effect = lower value 1.01 | locus YER155C, strain BEM2 (second series), stronger effect = lower value 1.01 | locus YER155C, strain BEM2, stronger effect = lower value 0.995 | locus YER167W, strain BCK2, stronger effect = lower value 0.99 | locus YFR010W, strain ubp6, stronger effect = lower value 1.02 | locus YGL078C, strain dbp3, stronger effect = lower value 0.983 | locus YGL086W, strain mad1, stronger effect = lower value 0.998 | locus YGL167C, strain pmr1, stronger effect = lower value 1.01 | locus YGL173C, strain kem1, stronger effect = lower value 1.01 | locus YGL227W, strain vid30, stronger effect = lower value 1 | locus YGL240W, strain doc1, stronger effect = lower value 0.992 | locus YGL248W, strain PDE1, stronger effect = lower value 1.01 | locus YGL253W, strain hxk2, stronger effect = lower value 1.01 | locus YGR135W, strain pre9, stronger effect = lower value 0.967 | locus YGR229C, strain SMI1, stronger effect = lower value 0.996 | locus YGR252W, strain gcn5, stronger effect = lower value 1 | locus YHR013C, strain ard1, stronger effect = lower value 1.01 | locus YHR027C, strain rpn1, stronger effect = lower value 0.992 | locus YHR030C, strain SLT2, stronger effect = lower value 0.995 and 1.02 | locus YHR079C, strain IRE1 (second series), stronger effect = lower value 0.981 | locus YHR079C, strain IRE1, stronger effect = lower value 1.04 | locus YHR094C, strain hxt1, stronger effect = lower value 0.989 | locus YHR129C, strain ARP1, stronger effect = lower value 0.988 | locus YHR142W, strain chs7, stronger effect = lower value 1.01 | locus YHR200W, strain rpn10, stronger effect = lower value 0.96 | locus YIL066C, strain RNR3, stronger effect = lower value 1 | locus YIL073C, strain SPO22, stronger effect = lower value 0.86 | locus YIL125W, strain kgd1, stronger effect = lower value 0.987 | locus YIR030C, strain dcg1, stronger effect = lower value 0.975 | locus YJL092W, strain hpr5, stronger effect = lower value 1 | locus YJL095W, strain BCK1 (second series), stronger effect = lower value 1 | locus YJL095W, strain BCK1, stronger effect = lower value 1.03 and 1.04 | locus YJL115W, strain asf1, stronger effect = lower value 1.01 | locus YJL129C, strain trk1, stronger effect = lower value 1 | locus YJL134W, strain LCB3, stronger effect = lower value 0.994 | locus YJL154C, strain vps35, stronger effect = lower value 1.01 | locus YJL164C, strain tpk1, stronger effect = lower value 1.01 | locus YJL166W, strain qcr8, stronger effect = lower value 1.01 | locus YJL168C, strain set2, stronger effect = lower value 0.99 | locus YJL187C, strain SWE1 (second series), stronger effect = lower value 1.03 | locus YJR043C, strain POL32, stronger effect = lower value 1.02 | locus YJR066W, strain TOR1, stronger effect = lower value 0.955
